# About 1,000 (0.29%) of roughly 340,000 compounds were called active. These entries were drawn from the full list. Measured potencies and affinities stand elsewhere. A number with no mark means an inactive call. No stated cut-off is given here; in the data, inconclusive means inhibition above about 27% without an active follow-up result; inactive means below that.
# Assay: H1N1 influenza NS1A inhibitors, functional cell based assay (AID 504329)
# Conditions: percent inhibition, at 12.5 µM, stronger effect = higher value
row,SMILES,inhibition
1,CSc1ccc(CN(C)CC(=O)Nc2c(F)cccc2F)cc1,4.59%
2,CC(C)c1ccc(NC(=O)C2=NNC(=O)CC2)cc1,8.16%
3,O=C(CCCCC(=O)OCC1CCCO1)OCC1CCCO1 (stereo unspecified),-25.2%
4,O=C1COc2ccccc2N1Cc1ccc(Cl)cc1,-6.96%
5,Cc1c[n+](C)ccc1CC1C([N+](=O)[O-])=C[N-]c2ncnn21 (stereo unspecified),-6.38%
6,O=C(Cc1ccc(O)cc1)NCCNC(=S)NCc1ccccc1,-12.1%
7,O=c1oc2ccccc2cc1-c1ccccc1,-7.16%
8,O=Cc1c(-c2ccccc2)cc2oc3ccccc3cc1-2,10.8%
9,CCOc1ccc(NC(=O)NCc2ccccn2)cc1,-5.82%
10,O=C(NCc1ccccn1)Nc1ccccc1Cl,-1.88%
11,Cc1ccc(NC(=O)C(NCc2ccccn2)c2ccccc2)cc1 (stereo unspecified),-1%
12,O=C(Cc1ccccn1)Nc1ccccc1,-8.73%
13,S=C(NCc1ccccn1)Nc1ccccc1Cl,-10.4%
14,CCOc1ccc(NC(=O)CC(c2ccccc2)c2ccc(F)cc2)cc1 (stereo unspecified),-2.67%
15,Cc1cc(C)cc(NC(=O)c2ccc(S(=O)(=O)C(F)F)cc2)c1,15.2%
16,COC(=O)C(C)Sc1ccc2nnc(-c3ccccc3)n2n1 (stereo unspecified),0.68%
17,COc1ccc(NS(=O)(=O)c2ccc3oc(SCc4ccc(F)cc4)nc3c2)cc1,-1.81%
18,O=C(O)c1cc(-c2cccs2)nn1-c1cccc(Cl)c1,-3.66%
19,CC(C)CCNC(=O)CSc1nnc(-c2ccc(S(=O)(=O)N3CCCC3)cc2)n1C,1.62%
20,O=C(CSc1n[nH]c(-c2cccs2)n1)NCCc1ccccc1,-3.95%
21,COCCN=c1scc(-c2ccco2)n1/N=C/c1ccc(O)c(O)c1O,13.4%
22,CN=c1scc(-c2cccs2)n1/N=C/c1ccc(O)c(O)c1O,28.1%
23,Cc1ccc(S(=O)(=O)N2CCN(C(=O)C3CCCC3)CC2)cc1C,-7.76%

row,SMILES,inhibition
1,CCCCC(=O)NC(c1ccc(C(C)C)cc1)c1ccc2cccnc2c1O (stereo unspecified),-9.31%
2,CCCC(=O)NC(c1ccc(Cl)cc1)c1ccc2cccnc2c1O (stereo unspecified),-7.24%
3,CCCC(=O)NC(c1ccc(C)cc1)c1ccc2cccnc2c1O (stereo unspecified),4.97%
4,CCCC(=O)NC(c1ccc(C(C)C)cc1)c1ccc2cccnc2c1O (stereo unspecified),-11.7%
5,CCCCC(=O)NC(c1ccc(N(CC)CC)cc1)c1ccc2cccnc2c1O (stereo unspecified),11.6%
6,CCCCC(=O)NC(c1ccccc1)c1ccc2cccnc2c1O (stereo unspecified),17.1%
7,CCc1cc(C(=O)N2CCCC(C(=O)c3ccc(Oc4ccccc4)cc3)C2)n(C)n1 (stereo unspecified),-0.31%
8,COc1ccc(NC(=O)c2ccc(NC(=O)CN(C)CC(=O)Nc3c(C)cccc3C)cc2)cc1,-7.57%
9,C/C=C\C=C\C(=O)N1CC2(CC(c3cccc(NC(=O)CC(c4ccccc4)c4ccccc4)c3)=NO2)C[C@H]1C(N)=O (stereo partly specified),2.26%
10,COCCCNC(=O)c1cc(=O)n(Cc2ccc(Cl)cc2)c2ccccc12,6.81%
11,CCCCCc1cc(=O)oc2c(C(CCN3CCCC(C)C3)c3ccc4c(c3)OCO4)c(OC)cc(OC)c12 (stereo unspecified),16.4%
12,CCCCCc1cc(=O)oc2c(C(CCN(CC)CC)c3cc(OC)c(OC)c(OC)c3)c(OC)cc(OC)c12 (stereo unspecified),9.43%
13,CCCCCc1cc(=O)oc2c(C(CCN3CCN(c4ccccc4)CC3)c3ccc(N(C)C)cc3)c(OC)cc(OC)c12 (stereo unspecified),-11.8%
14,CCCCCc1cc(=O)oc2c(C(CCN3CCCCC3)c3ccc(OC)cc3)c(OC)cc(OC)c12 (stereo unspecified),18.7%
15,CCCCCc1cc(=O)oc2c(C(CCN(CC)CC)c3ccc(OC)cc3)c(OC)cc(OC)c12 (stereo unspecified),5.11%
16,CCCCCc1cc(=O)oc2c(C(CCN3CCCC(C)C3)c3ccc(OC)cc3)c(OC)cc(OC)c12 (stereo unspecified),8.01%
17,Nc1nnc(SCC(=O)NCCNC(=O)CSc2nnc(N)s2)s1,-11.3%
18,Cc1noc(-c2ccc(Cl)cc2)c1C(=O)O/N=C(\N)c1ccc(C(C)(C)C)cc1,12.5%
19,O=C(CN1CCCCC1)N=Nc1c(O)[nH]c2ccccc12,-8.88%
20,Cc1ccc(-c2nnc(N3CCCCC3)c3ccccc23)cc1S(=O)(=O)N(C)C,-3.68%
21,CS(=O)(=O)Oc1ccc2c(c1)O/C(=C\c1cccc([N+](=O)[O-])c1)C2=O,7.03%
22,CS(=O)(=O)c1ccc(S(=O)CC(=O)OCc2ccccc2)c([N+](=O)[O-])c1 (stereo unspecified),11.4%
23,COc1ccccc1OCCOC(=O)Nc1ccccc1,-11.2%

row,SMILES,inhibition
1,COc1cc(/C=C2/C(=O)N(c3ccc(Br)cc3)N=C2C)cc(OC)c1OC,3.78%
2,O=C1/C(=C\c2ccc(O)c(O)c2)C(c2ccccc2)=NN1c1ccccc1,23.5%
3,COc1cc(/C=C2/C(=O)N(c3ccc(C(=O)O)cc3)N=C2C)cc(OC)c1O,13.2%
4,COc1cc(/C=C2\C(=O)N(c3ccc(NC(C)=O)cc3)N=C2c2ccccc2)ccc1O,12.5%
5,CCOC(=O)C1CCC(CN(Cc2ccccc2)S(=O)(=O)c2ccc([N+](=O)[O-])cc2)CC1 (stereo unspecified),6.67%
6,CCOC(=O)c1ccc(COc2ccc(C(C)C)cc2)o1,-6.49%
7,O=C1CSC(=S)N1/N=C/c1ccc(O)c(O)c1O,-1.09%
8,COc1ccccc1C=NN1C(=O)CSC1=S,1.86%
9,Cc1ccccc1/C=N/N1C(=O)CSC1=S,-0.54%
10,CCOc1cccc(/C=N/N=C/c2cccc(OCC)c2O)c1O,-10.6%
11,CCOc1cccc(/C=N/N2C(C)CCCC2C)c1O (stereo unspecified),-10.1%
12,O=C1CSC(=S)N1N=Cc1cccc2ccccc12,13.2%
13,CC(=O)O[C@H]1[C@H](O)[C@H](Oc2c(O)c(C)c3c4c2[C@@H](C)CC[C@@H]4[C@@H](C)C[C@H]3C=C(C)C)O[C@@H](C)[C@H]1O,4.02%
14,COc1ccc(-c2nc3ccccc3c(=O)n2CC(C)C)cc1,-17.7%
15,CCN1C(=NCCCOC(C)C)N[C@@H](CCc2ccccc2)[C@H](C(=O)NCCCOC(C)C)[C@H]1C,7.63%
16,COc1ccc(OC)c(C(=O)N(C)C2CCCN(Cc3ccccc3F)C2)c1 (stereo unspecified),2.52%
17,COC(=O)C1=C(c2c(C)noc2C)C[C@@H]2CC[C@H]1N2C(=O)NCCCOC(C)C,-1.03%
18,COC(=O)C1CCN(C(=O)/C=C/c2ccc(OC)cc2)CC1,1.45%
19,CCOc1ccccc1OCCCC(=O)ON=C(N)c1ccccc1,-17.2%
20,COc1ccc(-c2c(NC(=O)c3ccco3)oc3ccccc3c2=O)cc1OC,9.22%
21,CCOc1ccccc1C(=S)NC1CCCCC1,-0.78%
22,CCOc1ccccc1OCCNC1CCCC1,-3.47%
23,CC(C)C[C@@H]1CN=C(N)N1C[C@@H]1CCCN1C[C@@H](C(C)C)N1C[C@@H](Cc2ccccc2)N(CCCC2CCCC2)C1=N,0.6%

row,SMILES,inhibition
1,CCOc1ccc(S(=O)(=O)Nc2ccc(C(=O)NCC(C)(C)N3CCOCC3)cc2)cc1,-9.51%
2,O=C(O)c1cc(S(=O)(=O)O)ccc1O,-4.88%
3,O=C(O)c1cc(S(=O)(=O)Nc2ccccc2C(=O)O)ccc1O,-2.33%
4,O=C(NNC(=O)c1cc(-c2cccc(Br)c2)nc2ccccc12)c1csc(N2CCOCC2)n1,-7.9%
5,O=C(N/N=C/c1ccncc1)c1ccncc1,0.03%
6,Oc1ccc(Br)cc1/C=N/Nc1ncc(-c2ccccc2)cn1,-1.12%
7,Cc1cc(C)nc(N/N=C/c2cc(Br)ccc2O)n1,8.15%
8,COc1cc([N+](=O)[O-])cc(/C=N/NC(=O)c2cncc(Br)c2)c1O,-13.3%
9,COc1cc([N+](=O)[O-])cc(/C=N/NC(=O)c2cccnc2)c1O,-13.7%
10,COc1cc([N+](=O)[O-])cc(/C=N/NC(=O)c2ccc(NC(=O)c3ccc(C)cc3)cc2)c1O,-0.59%
11,O=C(N/N=C/c1cc2c(cc1Cl)OCO2)c1ccncc1,-1.41%
12,COc1cc(/C=N/NC(=O)c2ccc(C)nc2)cc([N+](=O)[O-])c1O,-21.2%
13,Cc1ccc([N+](=O)[O-])cc1S(=O)(=O)Nc1ccc(OCC(=O)N2CCOCC2)cc1,-6.07%
14,COC(=O)c1ccccc1S(=O)(=O)NC(=O)c1ccccc1,-2.87%
15,CCOC(=O)C1CCN(CCC(=O)Nc2ccc(Br)cc2)CC1,-10.6%
16,CC(Sc1nnc2ccccn12)C(N)=O (stereo unspecified),7.97%
17,Cc1ccc(S(=O)(=O)Nc2ccccc2C(=O)N2CCCCC2)cc1,-16.7%
18,COc1ccc(C(=O)Nc2cccc(C)n2)cc1S(=O)(=O)N1CCCc2ccccc21,8.43%
19,CC(C)(C)OC(=O)N1C[C@H](O)C[C@H]1C(=O)OCC(=O)c1ccc([N+](=O)[O-])cc1,9.24%
20,CN(CC(=O)Nc1ccc(Cl)c(S(=O)(=O)N2CCOCC2)c1)C(=O)c1cccs1,-3.85%
21,Cc1cnc(C)c(N2CCN(Cc3cn(C)nc3-c3cccc(Cl)c3)CC2)n1,-9.06%
22,COC(=O)C(C(=O)OC)[C@@H]1C=C[C@H](C[N+](=O)[O-])N(C(C)=O)C1,-12.3%

# Reference: PubChem BioAssay AID504329 (Southern Research Specialized Biocontainment Screening …, 2011)
